Assay [1] has as its system Wnt5a (protein binding on small-molecule microarray). The assay can be described thus: small molecules binding Wnt5a protein – biophysical, small-molecule microarray, 635/667 nm fluorescence, primary screen (AID 1142).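 Note: fluorescence read at 667 nm with signal to noise per printed feature.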 Particulars: 635 nm fluorescence, higher = more signal.
Assay [2] can be described thus: ATP-based viability of Huh7 replicon cells – cell-based, CellTiter-Glo luminescence, basal, 48 h, cytotoxicity control for HCV replication inhibitor project, primary screen (AID 1143).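 Note: Huh7 hepatoma cells carrying a hepatitis C replication reporter with no stimulus; test concentration not given here.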 Particulars: higher = more signal, called active from +8 up or from −8 down.
Assay [3] in a line: Pseudomonas biofilm growth suppression – PAO1 strain, BacTiter-Glo luminescence, LB-PBS, primary screen (AID 1144). Particulars: P. aeruginosa PAO1 biofilm, 12 h, higher = more signal.
Assay [4] is described as follows: basal CRE-LacZ reporter activity in PC12 – cell-based, unstimulated, primary screen (AID 1145). Particulars: no forskolin, luminescence, 4.5 h, higher = more signal, called active from +8 up or from −8 down.
Assay [5] can be described thus: forskolin-driven CRE-LacZ activity in PC12 – cell-based, CRE-LacZ reporter, forskolin-stimulated, primary screen (AID 1146).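 Note: PC12 cells with 6xCRE LacZ reporter stimulated by forskolin 10 µM; beta-galactosidase reporter signal reflecting CREB driven transcription.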 Particulars: luminescence, 4.5 h, higher = more signal, called active from +8 up or from −8 down.
For assay [6], the target named is Streptavidin (Streptomyces avidinii) (UniProt P22629). The assay can be described thus: compounds binding control protein streptavidin – biophysical, small-molecule microarray, 635/667 nm fluorescence, artefact control for SMM compound annotation, primary screen (AID 1147).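 Note: signal reflects streptavidin binding to arrayed compounds as a control protein.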 Particulars: higher = more signal.
Sequence of Streptavidin (Streptomyces avidinii) (P22629 whole entry, looked up): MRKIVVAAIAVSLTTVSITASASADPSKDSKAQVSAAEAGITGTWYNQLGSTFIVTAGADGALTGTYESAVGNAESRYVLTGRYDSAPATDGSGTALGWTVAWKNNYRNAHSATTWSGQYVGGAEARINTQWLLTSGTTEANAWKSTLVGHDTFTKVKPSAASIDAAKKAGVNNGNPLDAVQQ
Assay [7] is described as follows: probe aInhba binding on compound microarray – biochemical, small-molecule microarray, 635/667 nm fluorescence, primary screen (AID 1148).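 Note: score merges 667nm spot fluorescence with signal-to-noise for antibody binding to printed compounds.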 Particulars: higher = more signal.
Assay [8] addresses Torsin-1A (Homo sapiens) (UniProt O14656). In words: TOR1A wild-type binding on microarray – cell lysate, small-molecule microarray, lysate, 635/667 nm, primary screen (AID 1149). Particulars: COS7 hTOR1A-WT lysate, 635 nm fluorescence, higher = more signal.
Assay [9] has the same target. In words: torsin A mutant lysate binding on microarrays – cell lysate, small-molecule microarray, COS7 lysate, 635/667 nm fluorescence, primary screen (AID 1150).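 Note: score pools 667 nm emission and signal to noise measuring lysate protein binding.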 Particulars: COS7 hTOR1A mutant lysate, 635 nm fluorescence, higher = more signal.
Assay [10] has as its system Sonic hedgehog protein (Shh). In words: Sonic hedgehog microarray binding compounds – biochemical, small-molecule microarray, 635/667 nm fluorescence, primary screen (AID 1151).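 Note: Shh protein binding to compounds spotted on small-molecule microarray slides; score combines spot fluorescence intensity with signal-to-noise across triplicate slides.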 Particulars: 635 nm fluorescence, higher = more signal.
Assay [11] can be described thus: optical density shifts of acrAB sulA E. coli – strain DRC41, OD650, 48 h, E. coli filamentation inducer project, primary screen (AID 1152).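 Note: E. coli MC1000 strain DRC41 lacking acrAB efflux pump and sulA.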 Particulars: higher = more signal, called active from +8 up or from −8 down.
A short description of assay [12]: probe aLefty1 binding on compound microarray – biochemical, small-molecule microarray, 635/667 nm fluorescence, primary screen (AID 1153).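 Note: score merges spot fluorescence with signal-to-noise ratio from the scanned slide images.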 Particulars: higher = more signal.
A short description of assay [13]: plasmodial surface anion channel blockers, osmotic lysis – cell-based, P. falciparum Indochina, OD700, 1 h, primary screen (AID 1154). Particulars: P. falciparum Indochina infected RBC osmotic lysis, higher = more signal, called active from +8 up or from −8 down.
The nature of assay [14]: plasmodial surface anion channel blockers, osmotic lysis – cell-based, P. falciparum Indochina, OD700, 2 h, primary screen (AID 1155).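 Note: lysis reports solute entry through the parasite surface anion channel PSAC.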 Particulars: P. falciparum Indochina infected erythrocytes, higher = more signal, called active from +8 up or from −8 down.
Assay [15] in a line: changes in parasitized red cell lysis, either direction – P. falciparum Indochina, OD700, 3 h, PSAC antagonist project, primary screen (AID 1156). Particulars: P. falciparum-infected erythrocytes, osmotic lysis, higher = more signal, called active from +8 up or from −8 down.
Assay [16] can be described thus: plasmodial surface anion channel blockers, osmotic lysis – cell-based, P. falciparum Indochina, OD700, 18 h, primary screen (AID 1157). Particulars: P. falciparum Indochina infected erythrocytes, osmotic lysis OD700, 18 h; higher = more signal, called active from +8 up or from −8 down.
Assay [17] can be described thus: S6 kinase pathway phospho-S6 level changes – cell-based, A549, cytoblot, luminescence, serum-stimulated, primary screen (AID 1158).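 Note: serum-stimulated A549 lung adenocarcinoma cells; signal is phosphorylated S6 detected by cytoblot immunostaining with HRP secondary.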 Particulars: 5 h, higher = more signal.
The target in assay [18] is NADPH oxidase 2 (Homo sapiens) (UniProt P04839). The assay can be described thus: compounds shifting NOX2 Amplex Red fluorescence – cell-based, HEK293-NOX2, PMA-stimulated, NOX inhibitor project, primary screen (AID 1159). Note: test concentration not given here. Particulars: 45 min, higher = more signal, called active from +8 up or from −8 down.
Sequence of NADPH oxidase 2 (Homo sapiens) (P04839 whole entry, looked up): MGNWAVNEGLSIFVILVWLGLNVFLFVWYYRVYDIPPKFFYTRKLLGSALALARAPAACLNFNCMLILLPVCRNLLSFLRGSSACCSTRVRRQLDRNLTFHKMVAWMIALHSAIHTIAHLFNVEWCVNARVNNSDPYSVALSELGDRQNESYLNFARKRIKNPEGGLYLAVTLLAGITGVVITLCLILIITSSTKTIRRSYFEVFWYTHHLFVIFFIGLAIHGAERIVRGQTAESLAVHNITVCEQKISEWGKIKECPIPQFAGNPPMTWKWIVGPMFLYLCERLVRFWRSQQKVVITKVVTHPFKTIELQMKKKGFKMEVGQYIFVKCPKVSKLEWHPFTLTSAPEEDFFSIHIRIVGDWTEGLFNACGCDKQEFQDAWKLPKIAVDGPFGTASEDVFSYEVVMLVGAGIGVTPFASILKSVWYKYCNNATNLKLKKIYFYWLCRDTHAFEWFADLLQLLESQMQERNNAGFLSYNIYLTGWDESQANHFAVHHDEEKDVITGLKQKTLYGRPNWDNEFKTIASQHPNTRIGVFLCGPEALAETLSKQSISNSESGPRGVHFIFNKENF
The target of assay [19] is NADPH oxidase 4 (Homo sapiens) (UniProt Q9NPH5). The assay can be described thus: compounds shifting NOX4 Amplex Red fluorescence – cell-based, HEK293-NOX4, tetracycline-induced, NOX inhibitor project, primary screen (AID 1160). Particulars: HEK293-NOX4, Amplex Red H2O2 fluorescence, 45 min; higher = more signal, called active from +8 up or from −8 down.
Sequence of NADPH oxidase 4 (Homo sapiens) (Q9NPH5 whole entry, looked up): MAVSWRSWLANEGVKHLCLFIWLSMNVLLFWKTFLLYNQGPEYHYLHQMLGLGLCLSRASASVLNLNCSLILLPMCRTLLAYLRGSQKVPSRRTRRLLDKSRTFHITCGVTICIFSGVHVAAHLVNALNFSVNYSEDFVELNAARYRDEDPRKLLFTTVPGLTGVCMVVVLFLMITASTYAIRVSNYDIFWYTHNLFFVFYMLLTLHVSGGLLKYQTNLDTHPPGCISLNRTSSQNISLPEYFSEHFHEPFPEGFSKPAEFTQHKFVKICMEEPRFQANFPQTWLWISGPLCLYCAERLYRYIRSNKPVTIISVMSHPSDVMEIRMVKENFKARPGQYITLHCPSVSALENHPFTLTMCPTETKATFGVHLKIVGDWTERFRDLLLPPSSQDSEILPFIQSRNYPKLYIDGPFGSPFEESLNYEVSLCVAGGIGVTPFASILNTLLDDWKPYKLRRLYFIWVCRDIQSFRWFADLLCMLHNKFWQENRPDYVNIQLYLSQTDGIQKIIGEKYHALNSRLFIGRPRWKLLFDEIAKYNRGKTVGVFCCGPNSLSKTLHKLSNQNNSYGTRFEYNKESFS
The target of assay [20] is NADPH oxidase 5 (Homo sapiens) (UniProt Q96PH1). The assay can be described thus: compounds shifting NOX5 Amplex Red fluorescence – cell-based, HEK293-NOX5, NOX inhibitor project, primary screen (AID 1161). Particulars: HEK293-NOX5, ionomycin, 45 min, higher = more signal.
Sequence of NADPH oxidase 5 (Homo sapiens) (Q96PH1 whole entry, looked up): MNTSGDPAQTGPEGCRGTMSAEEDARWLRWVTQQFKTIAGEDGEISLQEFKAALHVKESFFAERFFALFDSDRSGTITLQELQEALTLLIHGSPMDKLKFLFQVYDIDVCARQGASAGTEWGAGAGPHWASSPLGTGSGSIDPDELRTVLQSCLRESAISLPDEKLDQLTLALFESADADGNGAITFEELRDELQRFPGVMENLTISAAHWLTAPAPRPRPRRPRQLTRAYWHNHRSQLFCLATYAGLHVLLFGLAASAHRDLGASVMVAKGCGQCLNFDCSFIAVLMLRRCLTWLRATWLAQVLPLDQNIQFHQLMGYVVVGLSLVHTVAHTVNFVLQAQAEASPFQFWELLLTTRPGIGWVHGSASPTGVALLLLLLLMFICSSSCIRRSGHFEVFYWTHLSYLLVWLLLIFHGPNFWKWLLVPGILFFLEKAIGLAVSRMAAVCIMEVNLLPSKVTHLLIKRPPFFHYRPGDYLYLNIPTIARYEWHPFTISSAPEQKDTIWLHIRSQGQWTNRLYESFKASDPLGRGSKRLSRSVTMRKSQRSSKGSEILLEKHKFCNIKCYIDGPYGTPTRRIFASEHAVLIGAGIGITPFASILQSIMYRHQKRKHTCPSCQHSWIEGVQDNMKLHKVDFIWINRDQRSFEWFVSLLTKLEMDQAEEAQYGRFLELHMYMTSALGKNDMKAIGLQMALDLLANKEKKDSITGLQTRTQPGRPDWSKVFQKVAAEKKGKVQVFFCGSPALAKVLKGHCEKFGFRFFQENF

The results in this text go back to PubChem BioAssay.

Activity calls are given as the source filed them. Unless noted, the rule behind the calls is not given here.

Sequence of Torsin-1A (Homo sapiens) (O14656 whole entry, looked up): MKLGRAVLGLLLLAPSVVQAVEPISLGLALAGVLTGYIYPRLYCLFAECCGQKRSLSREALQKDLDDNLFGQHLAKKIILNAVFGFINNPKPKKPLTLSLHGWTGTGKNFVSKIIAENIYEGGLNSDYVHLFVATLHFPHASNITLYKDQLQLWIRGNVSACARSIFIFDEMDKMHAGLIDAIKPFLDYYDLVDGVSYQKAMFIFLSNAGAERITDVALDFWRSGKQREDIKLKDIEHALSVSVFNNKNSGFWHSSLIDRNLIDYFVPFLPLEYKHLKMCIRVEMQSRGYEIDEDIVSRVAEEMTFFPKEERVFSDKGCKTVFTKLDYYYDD

For `C=C(CCCC)C(=O)CC[C@@H](OC(C)=O)c1ccccc1OCCO`, the composite z-score was -0.283 in assay [1]; -0.484 in assay [6]; -0.024 in [7]; -0.0615 with Torsin-1A (Homo sapiens) [8]; 0.915 in the assay with Torsin-1A (Homo sapiens) [9]; 0.276 in [10]. In assay [12], this compound displayed a composite z-score of -0.145. The z-score in assay [2] is -3.08 (inactive); in [3], -0.206 (inactive); in assay [4] it was 9.35 (active); in [5], -0.841 (inactive); in assay [11] it was 0.377 (inactive); in assay [13], 4.13 (inactive). The z-score was 0.663 (inactive) in assay [14]; -0.566 (inactive) in assay [15]; 0.7 (inactive) in assay [16]; -0.0442 in assay [17]; 0.356 (inactive) in [18]; -0.852 (inactive) in assay [19]. Also, the z-score in assay [20] is -1.68.
As to `CC[C@@H]1C=C(C(=O)O)[C@H](c2ccccc2)N1S(=O)(=O)c1ccc([N+](=O)[O-])cc1`, the composite z-score is -0.0781 in assay [1]; 0.698 in assay [6]; -0.128 in assay [7]; 0.802 with Torsin-1A (Homo sapiens) [8]; 0.717 with Torsin-1A (Homo sapiens) [9]; -0.335 in [10]. Further, in assay [12], the composite z-score was -0.405. The z-score in [2] is -0.979 (inactive); in assay [3] it was -0.667 (inactive); in assay [4], -0.873 (inactive); in [5] it was 0.403 (inactive); in [11], -3.21 (inactive); in assay [13] it was 1.3 (inactive). For the same compound, the z-score is 1.01 (inactive) in [14]; 0.751 (inactive) in assay [15]; 1.15 (inactive) in [16]; -0.37 in [17]; 0.325 (inactive) in assay [18]; -0.0428 (inactive) in [19]. In assay [20], the z-score was -0.526.
For `CCCC[C@@H]1C[C@H]1[C@@H](NC(=O)c1ccccc1)c1ccccc1C(F)(F)F`, the composite z-score in [1] is 0.175; in [6], 1.84; in [7], 0.319; with Torsin-1A (Homo sapiens) [8], -0.113; with Torsin-1A (Homo sapiens) [9], 0.322; in assay [10], -0.654. Further, the composite z-score in assay [12] is 0.747. The z-score in assay [2] was 0.0018 (inactive); in [3], -0.0632 (inactive); in assay [4], 1.73 (inactive); in assay [5], 1.17 (inactive); in [11] it was -0.94 (inactive); in [13] it was -0.247 (inactive). In addition, the z-score in [14] was 0.803 (inactive); in assay [15], -0.429 (inactive); in [16], 0.422 (inactive); in assay [17], 0.807; in assay [18] it was 0.566 (inactive); in assay [19] it was -1.02 (inactive). Further, the z-score in [20] stood at 0.262.
Turning to `COCCOC(=O)N1C(=O)[C@@]2(c3cc(C#CC4=CCCCC4)ccc31)[C@H](c1ccc(O)cc1)N1[C@H](c3ccccc3)[C@H](c3ccccc3)OC(=O)[C@H]1[C@@H]2C(=O)N1CCCCCCC1`, the composite z-score stood at 0.288 in assay [1]; 1.29 in assay [6]; 0.0818 in assay [7]; 0.588 with Torsin-1A (Homo sapiens) [8]; 0.594 in the assay with Torsin-1A (Homo sapiens) [9]; 1.76 in assay [10]. Moreover, the composite z-score in assay [12] is 1.49. Further, the z-score in [2] was -3.42 (inactive); in assay [3], -0.307 (inactive); in assay [4] it was -1.01 (inactive); in [5] it was -1.09 (inactive); in [11], 1.65 (inactive); in assay [13] it was -0.138 (inactive). The z-score in [14] was -0.321 (inactive); in assay [15], -0.52 (inactive); in assay [16] it was 0.389 (inactive); in assay [17], -0.137; in assay [18], 1.06 (inactive); in [19], 0.325 (inactive). Further, the z-score in assay [20] was determined as 1.53.
Take `COCCCNC(=O)[C@@H]1c2ccccc2C(=O)N(CC23CC4CC(CC(C4)C2)C3)[C@H]1c1ccc(CO)cc1`: the composite z-score in assay [1] was 1.01; in [6], -0.269; in [7], 0.266; with Torsin-1A (Homo sapiens) [8] it was 0.306; with Torsin-1A (Homo sapiens) [9] it was 0.262; in assay [10] it was 1.03. In addition, in assay [12], the composite z-score worked out at 0.276. The z-score in assay [2] was -4.78 (inactive); in assay [3], -0.689 (inactive); in assay [4], -0.0259 (inactive); in assay [5], -1.07 (inactive); in [11], -0.162 (inactive); in assay [13], 4.59 (inactive). Moreover, the z-score was -0.14 (inactive) in [14]; 3.38 (inactive) in assay [15]; -0.877 (inactive) in assay [16]; 2.61 in assay [17]; -1.24 (inactive) in [18]; -2.34 (inactive) in [19]. Further, the z-score in assay [20] was -4.2.
Regarding `Cc1ccc(S[C@]2(C(=O)NC(C)C)CC(=O)N(Cc3cc(C(F)(F)F)cc(C(F)(F)F)c3)[C@@H]2c2ccc(CO)cc2I)cc1`, the composite z-score in [1] is -0.168; in [6], -0.995; in assay [7] it was -0.148; with Torsin-1A (Homo sapiens) [8], 0.61; in the assay with Torsin-1A (Homo sapiens) [9], 1.66; in assay [10], -0.0174. Besides, the composite z-score in assay [12] is -0.136. In addition, the z-score was -1.11 (inactive) in [2]; 0.381 (inactive) in [3]; -0.554 (inactive) in [4]; 1.28 (inactive) in assay [5]; 0.191 (inactive) in [11]; 3.22 (inactive) in [13]. The z-score in assay [14] was 0.504 (inactive); in [15], -0.365 (inactive); in assay [16], 0.132 (inactive); in assay [17] it was -0.398; in assay [18], 1.57 (inactive); in assay [19], -1.07 (inactive). Besides, the z-score in assay [20] is 2.23.
Regarding `COC(=O)[C@@]1(Cc2ccccc2CN=[N+]=[N-])N=C(c2ccc(OCCCO)cc2)O[C@H]1c1ccccc1N=[N+]=[N-]`, the composite z-score is 0.54 in assay [1]; -0.104 in [6]; -0.0645 in assay [7]; -1.42 with Torsin-1A (Homo sapiens) [8]; -0.855 in the assay with Torsin-1A (Homo sapiens) [9]; 1.77 in assay [10]. Moreover, the composite z-score in assay [12] was determined as 0.495. The z-score was -3.9 (inactive) in [2]; -0.174 (inactive) in assay [3]; 2.28 (inactive) in assay [4]; -0.505 (inactive) in assay [5]; -0.55 (inactive) in assay [11]; 26.8 (active) in assay [13]. Further, the z-score in [14] is 16.8 (active); in [15], 1.76 (inactive); in [16], 2.33 (inactive); in assay [17], 0.166; in [18], -1.2 (inactive); in assay [19] it was 1.25 (inactive). Also, the z-score in [20] was determined as 0.841.
As for `C=C(CCCC)/C(=C/C[C@@H](OC(=O)c1ccncc1)c1cccc(OCCO)c1)c1cc(C(=O)OC)ccc1OC`, the composite z-score turned out to be 0.153 in [1]; 0.788 in assay [6]; 0.0852 in assay [7]; 1.13 with Torsin-1A (Homo sapiens) [8]; 0.76 with Torsin-1A (Homo sapiens) [9]; 1.47 in assay [10]. In [12], this compound showed a composite z-score of 0.0371. In addition, the z-score was -1.36 (inactive) in assay [2]; -1.04 (inactive) in [3]; 13.4 (active) in assay [4]; -1.47 (inactive) in assay [5]; 1.37 (inactive) in assay [11]; 21 (active) in [13]. Besides, the z-score in assay [14] is 3.89 (inactive); in assay [15], 2.48 (inactive); in assay [16], 1.26 (inactive); in [17] it was -0.365; in assay [18], 1.33 (inactive); in [19], 1.62 (inactive). Moreover, the z-score in [20] is -0.975.
